Measured values from PubChem BioAssay (EPA / NIEHS).
The source made the active and inactive calls. Rule for the calls: active = hit-call score of the fitted dose curve at least 0.9, where 1 is the maximum; inactive = score below 0.9.

Experiments:
Settings in all cases: mRNA level, 48 h; actives raise or lower the signal
[1] = read-out: Glutathione S-transferase M3 (GSTM3), GSTM3 (gene 2947); assay: LTEA_HepaRG_GSTM3: Life Technologies and Expression Analysis (LTEA) Assay for Glutathione S-transferase M3 (GSTM3) using HepaRG (AID 2283501)
Procedure, shortened: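 HepaRG, plated 48 h, then serum-free induction medium; test chemical 48 h, duplicate; 100 uM top, half-log x8, 0.5% DMSO. Read-out: GSTM3 mRNA (TaqMan qRT-PCR, Fluidigm array). Bidirectional fit vs DMSO.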

[2] = read-out: Hypoxia-inducible factor 1-alpha (Homo sapiens) (UniProt Q16665); assay: LTEA_HepaRG_HIF1A: Life Technologies and Expression Analysis (LTEA) Assay for Hypoxia-inducible factor 1 (HIF1A) Trancription factor using HepaRG (AID 2283503);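 note: HIF1A transcript by TaqMan qRT-PCR normalized to ACTB GAPDH and POLR2A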
Procedure, shortened: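 Gain- or loss-of-signal HIF1A mRNA changes are fitted against a DMSO baseline. HepaRG cultures receive eight concentrations, highest 100 uM, for 48 h in serum-free induction medium with 0.5% DMSO.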

HGF (gene 3082) = assay: LTEA_HepaRG_HGF: Life Technologies and Expression Analysis (LTEA) Assay for Hepatocyte Growth Facto (HGF) using HepaRG (AID 2283505)
Procedure, shortened: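 Read-out is HGF transcript level by qRT-PCR, normalized to three housekeeping genes, fitted bidirectionally against 0.5% DMSO vehicle. Human HepaRG cells received test chemicals for 48 h at up to 100 uM.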

[3] = read-out: Insulin Like Growth Factor 1 (IGF1), IGF1 (gene 3479); assay: LTEA_HepaRG_IGF1: Life Technologies and Expression Analysis (LTEA) Assay for Insulin Like Growth Factor 1 (IGF1) using HepaRG (AID 2283506)
Procedure, shortened: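 qRT-PCR readout of IGF1 mRNA, normalized to three housekeeping genes, after 48 h chemical exposure of HepaRG cells. Concentrations: 8-point half-log series, top 100 uM, 0.5% DMSO vehicle. Gain or loss fitted against DMSO baseline.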

[4] = read-out: Insulin-like growth factor-binding protein 1 (IGFBP1), IGFBP1 (gene 3484); assay: LTEA_HepaRG_IGFBP1: Life Technologies and Expression Analysis (LTEA) Assay for Insulin-like growth factor-binding protein 1 (IGFBP1) using HepaRG (AID 2283508)
Procedure, shortened: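 Thawed HepaRG cells are plated for 48 h, switched to serum-free induction medium, then dosed in duplicate for another 48 h (100 uM top, half-log steps). Lysates in RLT go to qRT-PCR, and gain or loss of signal is fitted relative to vehicle.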

[5] = read-out: Interleukin 6 (IL6), IL6 (gene 3569); assay: LTEA_HepaRG_IL6: Life Technologies and Expression Analysis (LTEA) Assay for Interleukin 6 (IL6) using HepaRG (AID 2283509)
Procedure, shortened: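 qRT-PCR read-out of IL6 transcript, normalized to three housekeeping genes, after 48 h chemical exposure of HepaRG cells; 8-point half-log series, top 100 uM, 0.5% DMSO vehicle. Bidirectional curve fitting against DMSO baseline.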

[6] = read-out: Interleukin 6 Receptor (IL6R), IL6R (gene 3570); assay: LTEA_HepaRG_IL6R: Life Technologies and Expression Analysis (LTEA) Assay for Interleukin 6 Receptor (IL6R) using HepaRG (AID 2283510)
Procedure, shortened: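 HepaRG, 48 h exposure, 8-pt half-log series, top 100 uM, 0.5% DMSO vehicle, duplicates. Read-out: TaqMan qRT-PCR of IL6R transcript, housekeeping-gene normalized. Gain or loss fitted relative to DMSO baseline.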

[7] = read-out: Keratin 19 (KRT19), KRT19 (gene 3880); assay: LTEA_HepaRG_KRT19: Life Technologies and Expression Analysis (LTEA) Assay for Keratin 19 (KRT19) using HepaRG (AID 2283512)
Procedure, shortened: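 KRT19 transcript levels, measured by Fluidigm qRT-PCR against three housekeeping genes, are fitted for gain or loss of signal relative to DMSO. Human HepaRG cells receive test chemicals (top 100 uM, half-log steps, 0.5% DMSO) for 48 hours.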

[8] = read-out: JUN Transcription Factor, JUN (gene 3725); assay: LTEA_HepaRG_JUN: Life Technologies and Expression Analysis (LTEA) Assay for JUN Transcription Factor using HepaRG (AID 2283513)
Procedure, shortened: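 HepaRG, 48 h exposure, 8-pt half-log series top 100 uM, 0.5% DMSO, duplicate. JUN mRNA by qRT-PCR (Fluidigm), housekeeping-normalized (ACTB/GAPDH/POLR2A); bidirectional curve fit vs DMSO baseline.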

[9] = read-out: Lipase C (LIPC), LIPC (gene 3990); assay: LTEA_HepaRG_LIPC: Life Technologies and Expression Analysis (LTEA) Assay for Lipase C (LIPC) using HepaRG (AID 2283514)
Procedure, shortened: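 HepaRG, 48 h exposure, 8-pt half-log series from 100 uM in 0.5% DMSO, duplicates. Readout: LIPC mRNA by Fluidigm qRT-PCR, housekeeping-normalized (ACTB/GAPDH/POLR2A). Gain or loss fitted bidirectionally against DMSO baseline.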

[10] = read-out: Lipoprotein lipase (LPL), LPL (gene 4023); assay: LTEA_HepaRG_LPL: Life Technologies and Expression Analysis (LTEA) Assay for Lipoprotein lipase (LPL) using HepaRG (AID 2283515)
Procedure, shortened: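 HepaRG, 48 h exposure, 8-pt half-log dilutions from 100 uM, 0.5% DMSO vehicle, duplicates; qRT-PCR (Fluidigm array) of LPL mRNA vs housekeeping genes; bidirectional curve fit relative to DMSO baseline.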

[11] = read-out: MicroRNA 122 (MIR122), gene 406906; assay: LTEA_HepaRG_MIR122: Life Technologies and Expression Analysis (LTEA) Assay for MicroRNA 122 (MIR122) using HepaRG (AID 2283516); note: the transcript read is the microRNA miR-122
Procedure, shortened: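 qRT-PCR read-out (TaqMan, Fluidigm array), normalized to three housekeeping genes; HepaRG cells dosed 48 h at 8 concentrations up to 100 uM in 0.5% DMSO, duplicate; gain or loss fitted against DMSO baseline.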

[12] = read-out: matrix metalloproteinase-10 (MMP10), MMP10 (gene 4319); assay: LTEA_HepaRG_MMP10: Life Technologies and Expression Analysis (LTEA) Assay for matrix metalloproteinase-10 (MMP10) using HepaRG (AID 2283517)
Procedure, shortened: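 Transcript levels come from Fluidigm qRT-PCR normalized to three housekeeping genes, with curves fitted bidirectionally against 0.5% DMSO. Human HepaRG cells were dosed for 48 hours at concentrations up to 100 uM.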

MYC, MYC (gene 4609) = assay: LTEA_HepaRG_MYC: Life Technologies and Expression Analysis (LTEA) Assay for MYC using HepaRG (AID 2283518)
Procedure, shortened: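 HepaRG, ~100,000 cells/well, collagen I; 48 h plating; serum-free induction medium; 48 h dosing, duplicate, 100 uM top, half-log, 0.5% DMSO; total RNA → qRT-PCR MYC; gain/loss fit vs DMSO.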

[13] = read-out: matrix metalloproteinase-3 (MMP3), MMP3 (gene 4314); assay: LTEA_HepaRG_MMP3: Life Technologies and Expression Analysis (LTEA) Assay for matrix metalloproteinase-3 (MMP3) using HepaRG (AID 2283519)
Procedure, shortened: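 qRT-PCR read-out of MMP3 mRNA (normalised to three housekeeping genes) in HepaRG liver cells after 48 h chemical exposure; 8-point half-log series, top 100 uM, 0.5% DMSO vehicle. Bidirectional curve fitting against DMSO baseline.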

[14] = read-out: Nuclear factor NF-kappa-B p105 subunit (Homo sapiens) (UniProt P19838); assay: LTEA_HepaRG_NFKB1: Life Technologies and Expression Analysis (LTEA) Assay for Nuclear Factor Kappa B Subunit 1 (NFKB1) using HepaRG (AID 2283521);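 note: differentiated human HepaRG liver cells in serum-free induction medium; TaqMan qRT-PCR transcript normalised to ACTB GAPDH and POLR2A housekeeping genes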
Procedure, shortened: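 NFKB1 transcript was measured by TaqMan qRT-PCR on Fluidigm arrays, normalised to three housekeeping genes and fitted in both directions against 0.5% DMSO. HepaRG cells were dosed in duplicate for 48 h in serum-free induction medium, eight half-log steps from 100 uM.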

[15] = read-out: Protein phosphatase 2A (PPP2R4), PTPA (gene 5524); assay: LTEA_HepaRG_PPP2R4: Life Technologies and Expression Analysis (LTEA) Assay for Protein phosphatase 2A (PPP2R4) using HepaRG (AID 2283522)
Procedure, shortened: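 HepaRG, 48 h exposure, 8-pt half-log series from 100 uM, 0.5% DMSO vehicle, duplicates. Readout: PPP2R4 mRNA, Fluidigm qRT-PCR, housekeeping-normalized. Bidirectional curve fit vs DMSO baseline.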

[16] = read-out: Phosphatase and tensin (PTEN), PTEN (gene 5728); assay: LTEA_HepaRG_PTEN: Life Technologies and Expression Analysis (LTEA) Assay for Phosphatase and tensin (PTEN) using HepaRG (AID 2283523)
Procedure, shortened: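 HepaRG, 48 h exposure, 8-pt half-log series from 100 uM top, 0.5% DMSO vehicle, duplicates. Readout: Fluidigm qRT-PCR of PTEN transcript; housekeeping normalization (ACTB, GAPDH, POLR2A). Gain or loss fitted relative to DMSO baseline.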

[17] = read-out: solute carrier (SLC22A1), SLC22A1 (gene 6580); assay: LTEA_HepaRG_SLC22A1: Life Technologies and Expression Analysis (LTEA) Assay for solute carrier (SLC22A1) using HepaRG (AID 2283524)
Procedure, shortened: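 qRT-PCR readout (TaqMan, Fluidigm arrays) of SLC22A1 transcript, normalized to three housekeeping genes; bidirectional curve fit relative to 0.5% DMSO vehicle. Differentiated human HepaRG cells, 48 h chemical exposure, top concentration 100 uM, half-log steps, eight points.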

[18] = read-out: Pyruvate Dehydrogenase Kinase 4 (PDK4), PDK4 (gene 5166); assay: LTEA_HepaRG_PDK4: Life Technologies and Expression Analysis (LTEA) Assay for Pyruvate Dehydrogenase Kinase 4 (PDK4) using HepaRG (AID 2283525)
Procedure, shortened: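 HepaRG (human liver line), 48 h chemical exposure, 8-pt half-log CRC top 100 uM, 0.5% DMSO vehicle, duplicates. Readout: TaqMan qRT-PCR of PDK4 mRNA, housekeeping-normalized; gain/loss fit relative to DMSO baseline.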

Measured: outcome

Chain of Hypoxia-inducible factor 1-alpha (Homo sapiens) (Q16665 whole entry, looked up): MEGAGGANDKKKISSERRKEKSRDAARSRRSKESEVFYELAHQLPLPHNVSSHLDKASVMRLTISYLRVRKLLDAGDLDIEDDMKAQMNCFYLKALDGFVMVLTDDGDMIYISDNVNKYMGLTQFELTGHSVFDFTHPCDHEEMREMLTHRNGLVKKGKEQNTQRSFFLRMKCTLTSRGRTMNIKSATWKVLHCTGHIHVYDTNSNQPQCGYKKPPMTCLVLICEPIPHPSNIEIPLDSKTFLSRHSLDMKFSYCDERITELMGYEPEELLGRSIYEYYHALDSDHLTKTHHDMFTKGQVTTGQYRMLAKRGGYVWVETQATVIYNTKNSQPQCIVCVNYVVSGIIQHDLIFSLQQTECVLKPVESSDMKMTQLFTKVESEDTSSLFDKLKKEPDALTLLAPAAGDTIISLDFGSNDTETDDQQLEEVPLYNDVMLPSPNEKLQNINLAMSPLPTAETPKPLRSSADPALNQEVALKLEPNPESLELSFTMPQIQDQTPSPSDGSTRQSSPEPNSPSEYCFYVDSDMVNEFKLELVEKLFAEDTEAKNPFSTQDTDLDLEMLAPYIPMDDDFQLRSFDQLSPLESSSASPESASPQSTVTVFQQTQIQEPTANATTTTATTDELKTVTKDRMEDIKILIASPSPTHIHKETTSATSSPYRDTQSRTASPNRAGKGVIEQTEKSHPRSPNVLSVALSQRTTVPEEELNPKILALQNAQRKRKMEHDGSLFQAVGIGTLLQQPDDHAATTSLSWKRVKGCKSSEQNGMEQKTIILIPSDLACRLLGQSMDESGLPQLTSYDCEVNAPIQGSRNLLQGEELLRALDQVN
Chain of Nuclear factor NF-kappa-B p105 subunit (Homo sapiens) (P19838 whole entry, looked up): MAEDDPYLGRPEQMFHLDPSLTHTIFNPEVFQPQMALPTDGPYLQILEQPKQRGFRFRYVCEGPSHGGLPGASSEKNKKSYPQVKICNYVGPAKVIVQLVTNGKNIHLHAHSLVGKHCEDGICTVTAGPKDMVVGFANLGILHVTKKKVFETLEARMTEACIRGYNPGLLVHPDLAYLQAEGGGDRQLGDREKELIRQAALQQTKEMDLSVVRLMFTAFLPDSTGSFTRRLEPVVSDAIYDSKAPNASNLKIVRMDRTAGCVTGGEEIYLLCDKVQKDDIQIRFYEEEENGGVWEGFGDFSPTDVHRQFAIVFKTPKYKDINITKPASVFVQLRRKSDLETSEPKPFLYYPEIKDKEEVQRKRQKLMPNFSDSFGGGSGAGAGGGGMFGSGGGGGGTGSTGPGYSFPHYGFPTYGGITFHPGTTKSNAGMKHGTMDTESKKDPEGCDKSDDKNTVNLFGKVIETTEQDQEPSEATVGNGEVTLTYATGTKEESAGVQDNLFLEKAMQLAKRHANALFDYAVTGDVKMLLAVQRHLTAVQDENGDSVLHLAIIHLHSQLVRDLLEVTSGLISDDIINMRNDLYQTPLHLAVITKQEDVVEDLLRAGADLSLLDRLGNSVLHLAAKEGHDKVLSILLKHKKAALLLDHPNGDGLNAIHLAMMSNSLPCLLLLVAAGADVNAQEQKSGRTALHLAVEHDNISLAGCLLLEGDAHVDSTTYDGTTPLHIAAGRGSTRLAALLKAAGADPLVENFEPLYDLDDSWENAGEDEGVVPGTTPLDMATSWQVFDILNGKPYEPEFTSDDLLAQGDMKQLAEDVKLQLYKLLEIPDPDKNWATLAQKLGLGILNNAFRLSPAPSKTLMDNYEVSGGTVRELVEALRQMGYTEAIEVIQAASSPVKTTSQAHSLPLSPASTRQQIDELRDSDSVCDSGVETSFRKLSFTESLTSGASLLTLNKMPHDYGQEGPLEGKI

CC(C)O.CC(C)O.OCCN(CCO)CCO.OCCN(CCO)CCO.[Ti]
inactive: all assays above

N#Cc1cccnc1
not listed: [14]
inactive: all other assays above

CN(C)C(=S)S
not listed: [14]
inactive: all other assays above
